A selection: hits, their analogues and other compounds. The true share with any hit is near 7.1%.
ATXN2 expr inh: ATXN2 expression inhibition | HEK-293 ATXN2-luciferase reporter, luminescence, 24 h | Potency, µM (highest dose often 57 µM), for inactives: top-dose activity change, negative = inhibition, actives largely listed as inhibitors | hit rate 0.72% among 360,000; also: potency is read from the fitted curve at half-maximal effect; % is scaled to controls: 0 for no effect and ±100 for the full control effect; nearly all actives have a fitted effect of over 55% in size
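qHTS (up to 57 uM final) was run with 24 h compound exposure of reporter cells at 37 °C. Each well was multiplexed: SteadyGlo luminescence measured ATXN2-luciferase expression after a fluorogenic Gly-Phe-AFC viability readout (25 uM final).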
IL-1B inflam inh: inflammasome signaling inhibition, IL-1 beta readout. THP-1 LPS/ATP IL-1B secretion, AlphaLISA, 16 h; stronger effect = lower value. activity change, % at 57.5 µM. hit rate 4.7% among 360,000; in the data active = activity change below about -50%; inconclusive = mostly about -30% to -49%; also: % is scaled to controls: 0 for no effect and ±100 for the full control effect
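THP-1 cells pretreated 1 hr with compounds (up to 57.5 uM final), then stimulated with LPS (250 ng/mL final) plus ATP (1.25 mM final); secreted IL-1B measured by AlphaLISA after 16 hr, decreased signal indicating inhibition.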
S2 tox: viability counter-screen for ATXN expression inhibitors | AID 651635 | S2 cells (HEK-293 line with an ATXN2-luciferase reporter) viability, CellTiter-Fluor protease fluorescence, 24 h | hit rate 0.49% among 400,000 | Potency, µM (titrated, usually from 56.7 µM), actives largely listed as cytotoxic; also: potency is read from the fitted curve at half-maximal effect; nearly all actives have a fitted effect of over 40% in size
SW480 rerep: DNA re-replication induction in SW480 cells; SW480 DNA re-replication, Hoechst DNA content imaging, 48 h; Potency, µM (highest dose often 46.1 µM), inactives show top-dose re-replication activation, usual class: activators; hit rate 1.8% among 340,000; also: potency is read from the fitted curve at half-maximal effect; % of control where 0% means no effect; nearly all actives have a fitted effect of over 55% in size
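DNA re-replication was detected as more nuclei of elevated Hoechst intensity after 48 hr exposure to compound (23 nL pinned per well of 250 cells).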
MCF10A rerep: DNA re-replication induction in MCF 10a cells | Potency, µM (highest dose often 46.1 µM), without a hit: at the highest dose activity, positive = re-replication, most hits filed as activators | MCF 10A DNA re-replication, Hoechst nuclear intensity, 48 h | hit rate 2.9% among 350,000; also: potency is read from the fitted curve at half-maximal effect; % of control where 0% means no effect; nearly all actives have a fitted effect of over 50% in size
PINK1 expr mod: changes PINK1 expression; PINK1 immunofluorescence, high-content cytometry, 24 h; Potency, µM (doses to about 76.6 µM), for inactives: at the top dose activation (PINK1 increase), most hits filed as activators; hit rate 0.2% among 410,000; AID 624263; active = well fitted activation curve with a large enough effect; inconclusive = small, poorly fitted or top-dose-only effect; cell line not stated here; also: potency is read from the fitted curve at half-maximal effect; % of control where 0% means no effect; nearly all actives have a fitted effect of over 65% in size
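Stable cell line, 250 cells/well, 12 h attachment; compounds pinned at 5 concentrations, 24 h; CCCP control. Fixed with nuclear dye, primary antibodies 12 h at 10 degrees C, secondary plus cell stain; laser-scanning cytometer read.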
Numbers without * were called inactive; i = inactive; ? = inconclusive; · = no result shown; [ ] = remark or other dose. Unless noted, calls follow the shape of the dose curve; as a rule, active = well fitted curve in the direction sought with a large enough effect; inconclusive = small, poorly fitted or top-dose-only effect, or another doubt; inactive = no such curve, though single readings can be large; an effect the other way counts as inactive or inconclusive.

SMILES | ATXN2 expr inh | IL-1B inflam inh | S2 tox | SW480 rerep | MCF10A rerep | PINK1 expr mod
COc1cc(/C=N/Nc2ccc(C(F)(F)F)cn2)ccc1O | · | -15 | ? | 19% | 3% | 0%
CCN1CCN(c2cc(C)c3cc(NC(=S)N4CCN(c5ccccc5)CC4)ccc3n2)CC1 | -14% | 56 | ? | 18µM* | 21µM* | 6%
CC(=O)Nc1ccc(OC(=O)c2ccc(Br)c([N+](=O)[O-])c2)cc1 | -18% | -147* | i | 13% | 15% | 2%
COc1cccc(-c2cc3nc(NCCCN(C)C)n(C)c(=O)c3s2)c1 | -25% | -63* | i | · | · | 1%
CCc1ccc(-c2cc(C)no2)cc1S(=O)(=O)N1CCCN(Cc2ccc(F)cc2)C1 | -39% | -52* | i | ? | ? | 5%
CNC(=S)/N=C(/Nc1ccccc1)c1ccccc1 | -2% | -69* | i | 23% | 5% | 1%
COc1ccc([C@H]2CC(=O)C=C(c3cc(Cl)ccc3OC)C2)cc1 | -18% | 6 | ? | ? | ? | 2%
CCCC(=O)N(Cc1cc(=O)[nH]c2ccccc12)c1ccc(C)cc1C | · | 34 | i | 14% | -16% | 0%
O=C1CC(c2ccccc2)Sc2ccccc2N1Cc1ccccc1F (centres undefined) | -28% | · | ? | · | · | 11%
CCOc1ccc(S(=O)(=O)N(C(=O)c2ccco2)c2cc3sc(=O)oc3c3ccccc23)cc1 | ? | -95* | ? | 2% | ? | 2%
COC(=O)c1cc(CNC(=O)c2ccccc2F)cc(NC(=O)c2ccccc2OC)c1 | · | · | ? | · | · | 0%
CCOC(=O)c1cccc(NC(=O)c2cc3c(Cl)nc4ccc(C)cc4c3s2)c1 | · | · | · | · | · | 0%
O=C(NCC1(N2CCOCC2)CCCCC1)c1cnn(-c2nccc(-c3ccco3)n2)c1C1CC1 | · | · | i | · | · | -1%
CN(C)c1ccc(Cc2cc3c(O)ccc(O)c3cc(Cc3ccc(N(C)C)cc3)c2=O)cc1 | ? | -113* | i | ? | ? | 10%
CCOc1ccc(C(=O)Nc2cc(-c3cn4cccnc4n3)ccc2C)cc1OCC | · | · | · | · | · | 1%
COc1ccccc1C1CN(Cc2cccn2-c2ncccn2)Cc2ccccc2O1 (centres undefined) | · | · | ? | · | · | 1%
Cc1cccc2cc(C#N)c(NCCCNS(=O)(=O)c3ccc(Cl)cc3)nc12 | · | -24 | i | 16µM* | ? | 25%
CC(=O)Nc1cccc(-c2csc(Nc3ccccn3)n2)c1 | 71% | -13 | i | -5% | -7% | ·
O=C(CCCn1c(=O)c2ccccc2n(Cc2cccc(F)c2)c1=O)NCc1ccccc1Cl | 0% | · | i | · | · | 0%
O=C(CCC(=O)c1ccc(Oc2ccccc2)cc1)Nc1ccc(Cl)cc1Cl | -6% | ? | i | 5.8µM* | ? | 1%[38.3 µM]
CCN(CC)CCOc1cc2c(nn1)Oc1ccccc1N2C | 19% | -18 | i | -1% | -7% | -7%[38.3 µM]
CSc1ccc(CCNC(=O)CCc2c(C)nc3c4cccnc4nn3c2C)cc1 | -4% | · | i | · | · | 0%
COc1ccc(/C=C(/NC(=O)c2ccc([N+](=O)[O-])cc2)C(=O)NCCCN(C)C)cc1 | -15% | -1 | i | -2% | 1% | 0%
Cn1c(=N)n(CC(=O)c2ccccc2)c2ccccc21 | ? | -4 | i | 12% | 9% | 0%
O=C(Nc1nc2c(F)cc(F)cc2s1)c1ccc(S(=O)(=O)N2CCc3ccccc32)cc1 | -31% | · | i | · | · | 16µM*
O=C(Nc1ccc(Br)cc1)c1cccc(C(=O)Nc2ccc(Br)cc2)c1 | · | · | · | · | · | 6%
O=C(CN1C(=O)/C(=C/c2ccc(C(F)(F)F)cc2)Sc2ccccc21)NCCCN1CCOCC1 | -20% | ? | i | ? | 21µM* | -1%

Screens (PubChem BioAssay)
